# Laboratory results reported in PubChem BioAssay (NCATS).
# Inconclusive results are not listed. A call without a number means that no potency is given here. Active and inactive are the calls of the source. The call rests on the fitted dose curve; in most records, active means well fitted cell-killing curve with a large enough effect; inconclusive means small, poorly fitted or top-dose-only effect, or effect the other way; inactive means flat fitted curve, though single readings scatter.
# Test system: CAOV3
# Assay: Primary qHTS to identify gynecologic anti-cancer compounds using libraries of approved drugs and bioactive compounds (AID 1345084); further: nearly all actives have a fitted effect of over 55% in size
# Conditions: Gynecologic cancer cell panel viability, ATPlite luminescence, 48 h; series mostly up to 57.5 µM
# Description: National Center for Advancing Translational Sciences [NCATS] Assay Overview: Chemotherapeutic drug responses vary from cancer to cancer and from patient to patient. These variations could be caused by a number of factors including patient genomic background, tumor mutations, tumor heterogeneity, and aspects of drug treatment. Chemotherapeutic drug resistance is also a common issue and can lead to ineffective treatment and patient death. Here we have profiled the cell killing effects of thousands of compounds to characterize the responses in three gynecological cancers, identify cancer-selective compounds, and understand the diversity of responses to these compounds from pan-cancer suppressors to single cell line selective compounds. In this assay, we screened a 7,914 compound drug library that included approved drug and bioactive compounds in six ovarian, three cervical, and […] placental cancer cell lines using the ATPlite assay for cell viability. […] The cervical cancer cell lines included HeLa, Ca Ski, and C-33 A. The placental cancer cell lines included JEG-3. HEK 293T cells were used as the control cell line to determine the selectivity index. ATPlite is a luminescence based assay reliant on the conversion of a luciferase substrate to light in the presence of ATP. As a cytotoxic compound will suppress growth and decrease the number of cells, the concentration of ATP will decrease, and less light signal will be detected in the well.
# Assay Protocol Summary: 1,000 cells in 4 uL of media were dispensed into white, solid bottom 1536-well plates using a Multidrop Combi (Thermo Scientific). The Assay plates were incubated for 16 hours at 37 C with 5% CO2 in assay plates, followed by the addition of 23 nL of DMSO or drug dissolved in DMSO. Each compound was assayed in five concentrations (0.092, 0.46, 2.3, 11.5, and 57.5 uM), using the automated Wako 1536 Pin Tool workstation and incubated at 37 C with 5% CO2 48 hours. 4 uL of ATPlite, the ATP monitoring reagent, was then added to the each well of the assay plates using the Multidrop Combi reagent dispenser followed by incubation for 15 minutes at room temperature. The resulting luminescence was measured using the ViewLux plate reader.
# Potency means the concentration at half of the fitted maximal effect.
row,SMILES,Potency
1,CC(C)NCC(O)c1ccc(N)c(C#N)c1 (stereo not given),inactive
2,Sc1ccccc1Cl,inactive
3,C[C@@H]1C[C@@H]([C@H](O)CC2CC(=O)NC(=O)C2)C(=O)[C@@H](C)C1,25.1 µM (active)
4,ClCc1cccc(Cl)c1,inactive
5,OC(O)C(Cl)(Cl)Cl,inactive
6,C[N+]1(C)[C@@H]2CC[C@H]1CC(OC(=O)C(CO)c1ccccc1)C2 (stereo not given in full),inactive
7,CCN(CC)C(C)C(=O)c1ccccc1 (stereo not given),inactive
8,C[C@H]1CNCCc2ccc(Cl)cc21,inactive
9,CCN1CCCC1CNC(=O)C(O)(c1ccccc1)c1ccccc1 (stereo not given),inactive
10,CN(C)CCc1c[nH]c2cccc(O)c12,inactive
11,CCC1(c2ccccc2)CCC(=O)NC1=O (stereo not given),inactive
12,C#C[C@]1(O)C=C[C@H]2[C@@H]3CCC4=CC(=O)CC[C@@H]4[C@H]3CC[C@@]21CC,inactive
13,CC(C(O)c1ccccc1)N(C)C/C=C/c1ccccc1 (stereo not given),inactive
14,CC#C[C@]1(O)CC[C@H]2[C@@H]3C[C@H](C)C4=CC(=O)CC[C@]4(C)[C@H]3CC[C@@]21C,inactive
15,COc1cc(CC(C)N)cc2c1OCO2 (stereo not given),inactive
16,Cc1cccc(Cc2cnc[nH]2)c1C,inactive
17,CC[n+]1c(-c2ccccc2)c2cc(N)ccc2c2ccc(N)cc21,12.6 µM (active)
18,OC(c1ccccc1)(c1ccccc1)C1CCNCC1,inactive
19,O=C(CCCN1CCC(n2c(=O)[nH]c3ccccc32)CC1)c1ccc(F)cc1,inactive
20,C[C@H]1C(=O)O[C@@H]2CCN3CC=C(COC(=O)[C@](C)(O)[C@]1(C)O)[C@H]23,inactive

row,SMILES,Potency
1,CCC(=O)O[C@H]1CC[C@H]2[C@@H]3CCC4=CC(=O)CC[C@]4(C)[C@H]3CC[C@]12C,inactive
2,c1ccc2nc(N3CCNCC3)ccc2c1,inactive
3,CCN(Cc1ccc(Cl)nc1)/C(=C/[N+](=O)[O-])NC,inactive
4,NC(=O)OCCCc1ccccc1,inactive
5,CCCCCCCCC(=O)NCc1ccc(O)c(OC)c1,inactive
6,CNC(=O)NC(O)C(Cl)(Cl)Cl (stereo not given),inactive
7,NC(=O)CN1CCCC1=O,inactive
8,CCCC(C)C1(CC)C(=O)N=C(S)NC1=O (stereo not given),inactive
9,CN1C2CCC(C)(C)C1CC(OC(=O)C(O)(c1cccs1)c1cccs1)C2 (stereo not given),inactive
10,CN(C)C(=S)SSC(=S)N(C)C,11.2 µM (active)
11,c1cc2c(c(N3CCNCC3)c1)OCCO2,inactive
12,CC(Cc1ccccc1)NCCCCl (stereo not given),inactive
13,CCN(CC)Cc1nccn1-c1ccc([N+](=O)[O-])cc1C(=O)c1ccccc1Cl,inactive
14,COP(=O)(OC)OC=C(Cl)Cl,inactive
15,Oc1ccc([C@H]2CNCc3c2ccc(O)c3O)cc1O,inactive
16,O=C(O)c1nn(Cc2ccc(Cl)cc2Cl)c2ccccc12,inactive
17,COc1cc(CC(C)N)c(OC)cc1Br (stereo not given),inactive
18,CC(C)=CCN1CC[C@@]2(C)c3cc(O)ccc3C[C@@H]1[C@@H]2C,inactive
19,CC(C)(O)C(Cl)(Cl)Cl,inactive
20,COP(=O)(OC)C(O)C(Cl)(Cl)Cl (stereo not given),inactive
